From PubChem BioAssay
A number with no mark means an inactive call. For part of these data: Entries with a potency or affinity are not part of this list. The source made the active and inactive calls. Unless noted, how the calls were made is not given here.

Legend:
[1] = antimalarial activity against Dd2 strain (AID 2302;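 active means growth inhibition above 50% at the single 2 µM test dose, taken to imply half-maximal potency below 2 µM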;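 further: 0% = DMSO untreated growth and 100% = chloroquine plus artemisinin killed control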); settings: P. falciparum Dd2 in RBCs, LDH growth readout, 72 h; at 2 µM; stronger effect = higher value
[2] = human hepatoma cell viability loss – ATP luminescence, cytotoxicity control for P. falciparum antimalarial project, primary screen (AID 2303;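 active means inhibition above 50%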;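 further: 0% = DMSO wells and 100% = digitonin-killed cells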); settings: HepG2 viability, 24-48 h, at 10 µM, stronger effect = higher value
[3] = biological target: L-lactate dehydrogenase (Plasmodium falciparum (isolate CDC / Honduras)) (UniProt Q27743); assay: PfLDH activity inhibition – cell lysate, 3D7 strain, counter-screen for P. falciparum growth inhibition project (AID 2304);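 further: 0% = vehicle and 100% = reference inhibitor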; settings: P. falciparum 3D7 crude extract, LDH APAD/NBT absorbance; at 2 µM; stronger effect = higher value
[4] = inhibition of 3D7 malaria parasite growth – strain 3D7 (AID 2306);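 further: 0% = DMSO wells and 100% = chloroquine plus artemisinin control wells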; settings: P. falciparum 3D7 erythrocytic growth, LDH absorbance, 72 h; at 2 µM; stronger effect = higher value
[5] = biological target: Calcium-dependent protein kinase 1 (Plasmodium falciparum (isolate 3D7)) (UniProt P62344); assay: PfCDPK1 kinase inhibitors, biochemical, TCAMS library (AID 1159585; cut-off not given, nearly all actives have IC50 up to about 0.98 µM;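 further: inhibitors leave more ATP so luminescence rises with inhibition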); settings: recombinant PfCDPK1, Kinase-Glo ATP depletion luminescence
[6] = biological target: Plasmodium falciparum protein kinase 6 (PK6, PF3D7_1337100) (UniProt Q8IDW1); assay: PfPK6 kinase inhibitors, biochemical, TCAMS library (AID 1159586); settings: recombinant PfPK6, Kinase-Glo ATP depletion luminescence
[7] = biological target: Protein kinase 7 (PK7), Plasmodium falciparum 3D7 (PF3D7_0213400) (UniProt Q7YTF7); assay: inhibition of Plasmodium PK7 catalytic activity – biochemical, TCAMS antimalarial set, Kinase-Glo luminescence (AID 1159587); settings: recombinant PfPK7, Kinase-Glo ATP depletion luminescence
[8] = biological target: Calcium-dependent protein kinase 4 (Plasmodium falciparum (isolate 3D7)) (UniProt Q8IBS5); assay: PfCDPK4 kinase inhibitors, biochemical, TCAMS library (AID 1159588; cut-off not given, nearly all actives have IC50 up to about 0.91 µM); settings: recombinant PfCDPK4, Kinase-Glo ATP depletion luminescence
Calcium-dependent protein kinase 4 (Plasmodium falciparum (isolate 3D7)), sequence (Q8IBS5 whole entry, looked up): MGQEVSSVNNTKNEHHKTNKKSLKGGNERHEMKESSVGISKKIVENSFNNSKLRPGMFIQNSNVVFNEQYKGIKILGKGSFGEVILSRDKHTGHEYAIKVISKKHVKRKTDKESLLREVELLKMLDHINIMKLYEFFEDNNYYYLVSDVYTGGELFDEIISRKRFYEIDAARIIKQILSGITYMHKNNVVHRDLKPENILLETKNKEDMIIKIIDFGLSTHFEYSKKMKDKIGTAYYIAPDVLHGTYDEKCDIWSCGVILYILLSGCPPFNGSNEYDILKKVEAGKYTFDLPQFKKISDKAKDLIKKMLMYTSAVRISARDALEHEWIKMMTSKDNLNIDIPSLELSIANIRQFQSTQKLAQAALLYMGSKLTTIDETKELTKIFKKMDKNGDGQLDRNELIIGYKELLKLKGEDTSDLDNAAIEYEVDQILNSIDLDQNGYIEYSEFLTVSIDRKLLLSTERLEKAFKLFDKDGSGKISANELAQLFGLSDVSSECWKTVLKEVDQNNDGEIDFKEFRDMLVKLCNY

Protein kinase 7 (PK7), Plasmodium falciparum 3D7 (PF3D7_0213400), sequence (Q7YTF7 1-343): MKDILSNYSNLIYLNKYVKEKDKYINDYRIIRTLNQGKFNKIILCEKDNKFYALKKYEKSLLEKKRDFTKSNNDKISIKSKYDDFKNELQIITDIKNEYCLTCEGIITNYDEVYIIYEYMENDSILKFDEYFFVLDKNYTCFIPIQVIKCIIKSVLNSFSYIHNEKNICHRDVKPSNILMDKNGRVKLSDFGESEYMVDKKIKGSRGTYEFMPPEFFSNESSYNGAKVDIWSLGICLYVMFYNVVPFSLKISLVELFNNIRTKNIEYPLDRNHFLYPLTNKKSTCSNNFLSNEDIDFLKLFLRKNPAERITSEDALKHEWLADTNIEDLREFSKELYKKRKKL
Calcium-dependent protein kinase 1 (Plasmodium falciparum (isolate 3D7)), sequence (P62344 whole entry, looked up): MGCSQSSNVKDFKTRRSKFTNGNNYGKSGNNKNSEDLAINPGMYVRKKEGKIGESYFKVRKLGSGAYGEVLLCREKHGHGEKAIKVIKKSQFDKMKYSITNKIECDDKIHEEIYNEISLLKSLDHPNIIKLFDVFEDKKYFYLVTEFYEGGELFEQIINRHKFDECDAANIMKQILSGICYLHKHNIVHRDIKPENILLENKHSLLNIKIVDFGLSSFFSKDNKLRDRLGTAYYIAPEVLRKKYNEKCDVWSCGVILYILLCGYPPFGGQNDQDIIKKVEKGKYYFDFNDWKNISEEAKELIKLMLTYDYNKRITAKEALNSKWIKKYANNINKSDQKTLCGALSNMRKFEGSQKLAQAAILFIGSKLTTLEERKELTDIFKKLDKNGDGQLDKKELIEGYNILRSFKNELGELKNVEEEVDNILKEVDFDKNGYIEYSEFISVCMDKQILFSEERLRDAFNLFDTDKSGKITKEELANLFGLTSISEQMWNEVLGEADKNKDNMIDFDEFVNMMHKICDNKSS
L-lactate dehydrogenase (Plasmodium falciparum (isolate CDC / Honduras)), sequence (Q27743 whole entry, looked up): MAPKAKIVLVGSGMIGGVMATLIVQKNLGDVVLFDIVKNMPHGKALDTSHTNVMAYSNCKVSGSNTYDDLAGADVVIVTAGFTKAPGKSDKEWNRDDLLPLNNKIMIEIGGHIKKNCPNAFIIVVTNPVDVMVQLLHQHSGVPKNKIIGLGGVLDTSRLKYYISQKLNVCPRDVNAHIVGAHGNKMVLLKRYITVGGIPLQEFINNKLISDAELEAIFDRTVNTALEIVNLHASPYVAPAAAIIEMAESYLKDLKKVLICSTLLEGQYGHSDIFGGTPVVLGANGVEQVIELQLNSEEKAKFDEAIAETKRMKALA
Plasmodium falciparum protein kinase 6 (PK6, PF3D7_1337100), sequence (Q8IDW1 1-305): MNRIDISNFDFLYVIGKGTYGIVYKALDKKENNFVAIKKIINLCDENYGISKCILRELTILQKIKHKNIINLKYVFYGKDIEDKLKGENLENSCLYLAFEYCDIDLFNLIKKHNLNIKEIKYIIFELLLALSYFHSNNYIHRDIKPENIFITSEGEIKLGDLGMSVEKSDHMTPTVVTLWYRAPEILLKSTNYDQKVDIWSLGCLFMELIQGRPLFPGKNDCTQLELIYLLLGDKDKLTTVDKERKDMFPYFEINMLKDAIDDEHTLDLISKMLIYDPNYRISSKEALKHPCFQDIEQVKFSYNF

| Compound | growth inhibition [1] | inhibition [2] | inhibition [3] | growth inhibition [4] | outcome [5] | outcome [6] | outcome [7] | outcome [8] |
| --- | --- | --- | --- | --- | --- | --- | --- | --- |
| O=C(NC1CC1)c1cnc(N2CCC(COc3cccc(F)c3)CC2)c(Cl)c1 | 87% (active) | 1% | 5% | 89% (active) | inactive | inactive | inactive | inactive |
| COc1ccc(CN(C)CC(O)COc2ccc(NC(=O)c3cccc4c(=O)c5cccc(OC)c5[nH]c34)cc2)cc1OC (configuration not stated) | 65% (active) | 72% (active) | -3% | 93% (active) | inactive | inactive | inactive | inactive |
| Fc1ccc2nc(-c3ccc(-c4ccc(CNCCc5ccncc5)cc4)s3)[nH]c2c1 | 100% (active) | 34% | -3% | 99% (active) | inactive | inactive | inactive | inactive |
| Cc1ccc2nc(/C=C/c3cccc4cc[nH]c34)[nH]c2c1 | 92% (active) | 9% | -3% | 100% (active) | inactive | inactive | inactive | inactive |
| CCCCCN(C(=O)Nc1cc(C(F)(F)F)cc(C(F)(F)F)c1)C(C)c1nc2ccccc2c(=O)n1CC (configuration not stated) | 101% (active) | -3% | 3% | 100% (active) | inactive | inactive | inactive | inactive |
| Cc1ccc2nc(N(CCCn3ccnc3)C(=O)C=Cc3cccs3)sc2c1 | 57% (active) | 22% | 0% | 100% (active) | inactive | inactive | inactive | inactive |
| O=[N+]([O-])c1cccc(Nc2cncc(-c3ccc(CO)cc3)c2)c1 | 96% (active) | 16% | -5% | 85% (active) | inactive | inactive | inactive | inactive |
| O=C(Nc1cccnc1)c1cn(-c2ccccc2)nc1-c1cccs1 | 61% (active) | 3% | -3% | 99% (active) | inactive | inactive | inactive | inactive |
| Cc1noc(-c2ccccc2)c1NC(=O)NC1CCN(CCCCCNC(=O)/C=C/c2ccc(Cl)c(Cl)c2)CC1 | -3% | -3% | -3% | 93% (active) | inactive | inactive | inactive | inactive |
| O=C(Cc1ccccc1)NC1(c2ccccc2)CCN(CCc2c[nH]c3ccc(F)cc23)CC1 | 62% (active) | 29% | 2% | 87% (active) | inactive | inactive | inactive | inactive |
| Cc1sc2nc(CSc3ccccc3)nc(N3CCN(CC(=O)N4CCCC4)CC3)c2c1C | 69% (active) | 19% | 2% | 91% (active) | inactive | inactive | inactive | inactive |
| CCC(C)c1ccc(NC(=O)Nc2ccc(Cn3ncc(N4CCCNCC4)c(Cl)c3=O)cc2)cc1 (configuration not stated) | 31% | -6% | -2% | 83% (active) | inactive | inactive | inactive | inactive |
| CC(=O)Nc1cccc(NC(=O)CSc2ccc(-c3nc4ccccc4[nH]3)cn2)c1 | 73% (active) | 22% | -4% | 97% (active) | inactive | inactive | inactive | inactive |
| CC(=NNC(=S)Nc1ccccc1Cl)c1ccccn1 | 99% (active) | 69% (active) | 6% | 100% (active) | inactive | inactive | inactive | inactive |
| O=C(Nc1cccc(-c2cc3ccccc3[nH]2)c1)C1CCN(Cc2ccccc2O)CC1 | 25% | 34% | -1% | 95% (active) | inactive | inactive | inactive | inactive |
| Cc1ccccc1C1CCN(C2CCC(NC(=O)/C=C/c3c(F)ccc(F)c3F)CC2)CC1 (configuration not stated) | 33% | 37% | 1% | 82% (active) | inactive | inactive | inactive | inactive |
| O=C(N[C@@H](Cc1ccccc1)C(=O)NCCN1CCCCC1)c1ccc(O)c(-c2ccc(Cl)c(Cl)c2)c1 | 97% (active) | 6% | -3% | 99% (active) | inactive | inactive | inactive | inactive |
| COc1cccc(-c2ccc3c(-c4ccc(F)cc4)cnc(N)c3c2)c1 | 70% (active) | 27% | -2% | 100% (active) | inactive | inactive | inactive | inactive |
| CCCCCN1CCCN(Cc2cccc(NC(=O)c3ccc(-c4ccccc4)cc3)c2)CC1 | 15% | 23% | 6% | 95% (active) | inactive | inactive | inactive | inactive |
| CC1(C)N=C(N)N=C(N)N1OCCCc1cc(Cl)c(Cl)cc1Cl | 96% (active) | 55% (active) | 2% | 95% (active) | inactive | inactive | inactive | inactive |
| CN(CCC(O)c1ccc(Cl)c(Cl)c1)C[C@H]1C[C@@H]1C(=O)c1ccccc1 (some centres not stated) | 96% (active) | 11% | -3% | 98% (active) | inactive | inactive | inactive | inactive |
| CCCN(CCC)C(=S)N=Nc1c(O)[nH]c2ccccc12 | 86% (active) | 28% | -3% | 97% (active) | inactive | inactive | inactive | inactive |
| COc1ccc(NC(C)C(=O)Nc2ccc(Br)cc2)cc1S(=O)(=O)N1CCCCC1 (configuration not stated) | 97% (active) | 2% | -2% | 99% (active) | inactive | inactive | inactive | inactive |
| CCCC(CCC)n1ccc2c3c(N)nc(N)nc3ccc21 | 97% (active) | 66% (active) | -2% | 98% (active) | inactive | inactive | inactive | inactive |
